From PubChem BioAssay (NCATS)
“And” between values parts separate entries of the source, which are not always exact repeats. Equal entries are not always repeated. Results filed as inconclusive are left out. The source made the active and inactive calls. Unless noted, the call rests on the fitted dose curve; in most records, active means well fitted curve in the direction sought with a large enough effect; inconclusive means small, poorly fitted or top-dose-only effect, or another doubt; inactive means no such curve, though single readings can be large; an effect the other way counts as inactive or inconclusive.

What was measured:
[1] = Cell Viability - BJ (AID 421; calls by dose curve;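 further: potency means the concentration at half of the fitted maximal effect; cells exposed to compound for 40 hours at 37 °C before readout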); conditions: BJ fibroblast viability, qHTS
How it was run: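 Quantitative HTS: ATP depletion in BJ cells after 40 hr compound exposure in complete culture medium, detected with CellTiter-Glo; AC50 from standard Hill fits.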

[2] = Cell Viability - MRC5 (AID 434; calls by dose curve;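 further: potency means the concentration at half of the fitted maximal effect; cells exposed to compound for 40 hours at 37 °C; potency reflects cytotoxicity seen as loss of intracellular ATP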); conditions: MRC5 lung fibroblast viability, qHTS
How it was run: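 ATP luminescence read-out (CellTiter-Glo, 20 min RT) after 40 hr, 37 °C compound exposure of 1500 MRC5 cells/well. Data normalized to DMSO (basal) and 100 uM tamoxifen (100% inhibition); AC50 from standard Hill equation.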

[3] = biological target: Mitogen-activated protein kinase 10 (Mus musculus) (UniProt Q61831); experiment: JNK3 AlphaScreen Assay (AID 530; active means well fitted curve in either direction with a large enough effect, not every such curve was filed as active;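 further: kinase came from lysate of stimulated human HepG2 cells; signal reports phosphorylation of biotinylated GST-cJun 1-79 at Ser73 with 10 µM ATP; on the % scale 0 is the no-effect control and ±100 the full control effect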); conditions: JNK3 lysate, c-Jun phosphorylation; series mostly up to 57.1 µM
How it was run: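 Activity was read by AlphaScreen after JNK3-containing HepG2 lysate (cytokine pre-activated) phosphorylated biotinylated GST-cJun with 10 uM ATP at room temperature. Phospho-Ser73 cJun antibody with Protein-A acceptor beads provided detection.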

[4] = Cell Viability - NIH 3T3 (AID 541); conditions: NIH 3T3 cell viability, qHTS; activity change, negative = cytotoxicity: at 92.2 µM (top of the series);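 further: cells exposed to compound for 40 hours; plate controls were DMSO alone for no effect and tamoxifen positive control for full effect; nearly all actives have a fitted effect of over 25% in size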
How it was run: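 Intracellular ATP (CellTiter-Glo luminescence, 20 min at room temperature) measured after 40 hr compound exposure at 37 °C of 1000 NIH 3T3 mouse fibroblasts/well in complete medium; AC50 derived by Hill-equation modelling of qHTS concentration-response curves.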

[5] = Cell Viability - Mesenchymal (AID 546); conditions: mesenchymal cells viability, qHTS; activity change, negative = cytotoxicity: at 91.7 µM (top of the series);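 further: cells exposed to compound for 40 hours before reading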
How it was run: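 Human renal mesenchymal cells (glomerulus-derived), 1000 cells/well, 5 hr 37 °C pre-incubation; compound 40 hr, 37 °C; CellTiter-Glo, 20 min RT; luminescence; AC50 via Hill equation.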

[6] = Cellular Toxicity (caspase-3) HepG2 (AID 654); conditions: HepG2 caspase-3 activation, luminescence, 0% = DMSO only, 100% = tamoxifen; series mostly up to 92.2 µM;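 further: cells exposed to compound for 16 hours before reading; 0% = DMSO alone and 100% = caspase signal from 100 µM tamoxifen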
How it was run: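 Caspase 3/7 activation is measured as a luminescence increase (aminoluciferin substrate) after 16 h compound exposure of human hepatocarcinoma HepG2 cells. AC50 values are Hill fits, scaled between DMSO baseline and 100 uM tamoxifen stimulation.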

[7] = Cellular Toxicity (caspase-3) HUV-EC-C (AID 656); conditions: HUV-EC-C cells, caspase-3 activation (apoptosis), vehicle = 0, 100 µM tamoxifen = 100%; series mostly up to 92.2 µM
How it was run: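 Luminescent caspase-3/7 activation (aminoluciferin substrate cleavage) in HUV-EC-C cells after 16 hr compound exposure, 37°C. Signal normalized to DMSO basal and 100 uM tamoxifen as 100%; AC50 from concentration-response fitted with the Hill equation.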

[8] = Cellular Toxicity (caspase-3) MRC-5 (AID 659); conditions: MRC-5 cells, luminescence, normalized: DMSO 0%, 10 µM staurosporine 100%; series mostly up to 91.7 µM
How it was run: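 MRC-5 fibroblasts, 1500/well; 16 h cpd, 37 °C; Caspase-Glo 3/7, 1 h RT; lumi read. Norm: DMSO = 0%, 10 uM staurosporine = 100%. Hill-fit AC50 from qHTS conc-response.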

[9] = Cellular Toxicity (caspase-3) Mesangial (AID 660); conditions: mesangial cells, normalized: DMSO 0%, 100 µM tamoxifen 100%; series mostly up to 91.7 µM;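 further: combined caspase 3 and 7 activity read by Caspase-Glo luminescence; cells exposed to compound for 16 h before the caspase read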
How it was run: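 Caspase 3/7 activation measured by Caspase-Glo 3/7 luminescence (20 min, room temperature) following 16 h exposure of mesangial cells (1000/well); AC50 from Hill-equation fit, normalized to DMSO and 100 uM tamoxifen.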

[10] = Cellular Toxicity (caspase-3) Hek293 (AID 664); conditions: HEK293 caspase-3 activation, DMSO = 0%, 100 µM tamoxifen = 100%; series mostly up to 92.2 µM;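 further: cells exposed to compound for 16 h at 37 °C before readout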
How it was run: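 Concentration-response qHTS: caspase 3/7 activation measured by luminescent aminoluciferin substrate cleavage after 16 h compound exposure of Hek 293 cells. AC50 from Hill equation, with DMSO as basal and 100 uM tamoxifen as 100%.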

[11] = Cellular Toxicity (caspase-3) Renal Proximal Tubule (AID 667); conditions: renal proximal tubule cells, primary cells freshly taken from rat, solvent-only wells 0%, staurosporine 100%; series mostly up to 91.7 µM;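 further: cells exposed to compound for 16 hours at 37 °C before detection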
How it was run: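 Luminescent caspase 3/7 signal from peptide-aminoluciferin cleavage measures apoptosis in freshly isolated rat kidney proximal tubule cells after 16 h compound exposure. Concentration-response data are normalized to DMSO and 10 uM staurosporine, and AC50 values come from Hill equation fits.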

[12] = MultiTox-Fluor Cytotoxicity Assay - LYMP1-003 - Live Cells (AID 962); conditions: LYMP1-003 lymphoblastoid cells, MultiTox-Fluor live-cell protease fluorescence; series mostly up to 92.2 µM;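 further: cells exposed to compound for 16 hours at 37 °C; 0% = DMSO only and full loss = 92 µM tetraoctylammonium bromide; cytotoxic hits lower the live-cell protease signal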
How it was run: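 Live-cell protease activity (GF-AFC substrate, 405/510 nm, 60 min at room temperature) after 16 h, 37 C compound exposure of human lymphoblastoid LYMP1-003 cells; concentration-response fitted to the Hill equation for AC50.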

[13] = Cell Viability - LYMP1-003 - Assay at 40 hr (AID 964); conditions: LYMP1-003 lymphoblastoid viability; series mostly up to 92.2 µM; further: on the % scale 0 is the no-effect control and ±100 the full control effect; nearly all actives have a fitted effect of over 60% in size
How it was run: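 Viability is taken as cellular ATP, read by CellTiter-Glo luminescence after 40 h of compound exposure at 37 C. Cells: human lymphoblastoid line LYMP1-003 at 2500/well; AC50 values derived by Hill-equation fitting of concentration-response data.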

[14] = Cell Viability - LYMP2-011 (AID 969); conditions: LYMP2-011 lymphoblastoid cells viability; series mostly up to 92.2 µM;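 further: 0% = DMSO only and full inhibition = 92 µM tetraoctylammonium bromide; nearly all actives have a fitted effect of over 60% in size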
How it was run: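 Cytotoxicity qHTS with ATP content as read-out: lymphoblastoid cells (2500/well) exposed to compound for 24 h at 37 C, then luciferase luminescence measured. Concentration-response data fitted with the standard Hill equation to give AC50.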

[15] = Cell Viability - LYMP2-013 (AID 970); conditions: LYMP2-013 lymphoblastoid cells viability; series mostly up to 92.2 µM;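 further: 0% = DMSO only and full inhibition = tetraoctylammonium bromide control; nearly all actives have a fitted effect of over 55% in size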
How it was run: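 qHTS cytotoxicity: ATP-dependent luminescence (CellTiter-Glo, 30 min room temperature) read after 24 h compound exposure at 37 C of 2500 LYMP2-013 lymphoblastoid cells per well. Concentration-response fitted with Hill equation to give AC50.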

[16] = Cell Viability - LYMP2-017 (AID 972); conditions: LYMP2-017 lymphoblastoid cell viability; series mostly up to 92.2 µM; further: on the % scale 0 is the no-effect control and ±100 the full control effect; nearly all actives have a fitted effect of over 55% in size
How it was run: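 CellTiter-Glo luminescence (cellular ATP, 30 min RT) measured cytotoxicity after 24 hr compound treatment at 37 C. Cells were a human lymphoblastoid line, LYMP2-017, plated at 2500/well and incubated 5 hr first; concentration-response fitted with Hill equation for AC50.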

[17] = Cell Viability - LYMP2-007 (AID 979); conditions: LYMP2-007 lymphoblastoid cell viability; series mostly up to 92.2 µM;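 further: cells exposed to compound for 24 h before reading; 0% = DMSO only and the negative end = 92 µM tetraoctylammonium bromide; nearly all actives have a fitted effect of over 60% in size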
How it was run: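 AC50 values come from Hill-equation fits of luminescent intracellular ATP (CellTiter-Glo, 30 min, room temperature) following 24 h compound exposure at 37 C. Cells: LYMP2-007 lymphoblastoid line, 2500 per well, in complete culture medium.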

[18] = qHTS Assay for Identification of Small Molecule Inducers of Hypoxia Response (AID 2120; active means well fitted curve in the direction sought with a large enough effect in the signal ratio, with a control signal flat, not every such curve was filed as active; the % refers to the signal ratio; further: 0% is about no effect); conditions: hypoxia response reporter cells, beta-lactamase ratio readout; series mostly up to 104 µM
How it was run: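 Reporter induction read as the CCF4 blue/green (460nm/530nm) emission ratio after 2.5 h dye loading at room temperature. ME-180 HRE-beta-lactamase cells received titrated compounds for 17 h at 37 degrees Celsius; AC50 values derived.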

[19] = qHTS assay for small molecule antagonists of retinoid X receptor alpha signaling (AID 588546); conditions: HEK293T RXRa-UAS-bla, beta-lactamase ratio, antagonist mode; measured here: W530 green channel, cytotoxicity proxy;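 further: cells stimulated with 9-cis-retinoic acid as agonist; on the % scale 0 is the no-effect control and ±100 the full control effect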
How it was run: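 Beta-lactamase reporter inhibition, read as CCF4 fluorescence ratio (ex 405, em 460/530 nm) after 2 h at RT. HEK293T UAS-bla cells, 2500/well, were stimulated with 9-cis-RA at 500 or 100 nM final alongside test compound for 18 h at 37 C.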

[20] = biological target: Peroxisome proliferator-activated receptor alpha (Homo sapiens) (UniProt Q07869); experiment: qHTS assay for small molecule agonists of the peroxisome proliferator-activated receptor alpha (PPARalpha) signaling pathway (AID 651778); conditions: PathHunter PPARalpha complementation, chemiluminescence, 6 h; max response: stronger effect = higher value; further: % of control where 0% means no effect
Peroxisome proliferator-activated receptor alpha (Homo sapiens), sequence (Q07869 whole entry, looked up, the tested form may be a part): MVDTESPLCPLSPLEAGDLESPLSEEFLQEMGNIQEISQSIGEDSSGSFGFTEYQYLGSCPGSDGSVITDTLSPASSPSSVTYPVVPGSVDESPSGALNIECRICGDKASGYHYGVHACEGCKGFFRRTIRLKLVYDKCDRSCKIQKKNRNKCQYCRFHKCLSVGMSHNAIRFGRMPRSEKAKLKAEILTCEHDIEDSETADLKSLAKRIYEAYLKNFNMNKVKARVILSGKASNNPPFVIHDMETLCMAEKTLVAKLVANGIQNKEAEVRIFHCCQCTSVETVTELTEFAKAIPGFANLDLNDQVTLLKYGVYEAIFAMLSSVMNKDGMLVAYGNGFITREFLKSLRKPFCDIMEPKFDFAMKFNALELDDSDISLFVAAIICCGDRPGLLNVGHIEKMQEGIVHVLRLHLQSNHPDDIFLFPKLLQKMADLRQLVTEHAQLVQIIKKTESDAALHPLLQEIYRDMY
How it was run: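 Enzyme-fragment complementation assay in which ligand-bound PPARalpha translocates and forms an active enzyme that generates chemiluminescence. Cells were plated overnight, exposed to compound for 6 hr at 37 C, and then given detection reagent for 60 min at room temperature.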

ClCCCl
inactive: Potency [1] > 92 µM | Potency [2] > 92 µM | Potency [3] | Potency [4] | activity change, negative = cytotoxicity [5] 8.24% | outcome [6] | outcome [7] | outcome [8] | outcome [9] | outcome [10] | outcome [11] | Potency [12] | Potency [13] | Potency [14] | Potency [15] | Potency [16] | Potency [17] | outcome [18] | max response [20] 1.65% and -1.11%
-8.92% and -8.87% and -8.24%: max response [19]

CN1CC[C@H](CN2c3ccccc3Sc3ccccc32)C1
inactive: activity change, negative = inhibition [3] 0.762% [at 11.4 µM]

C/C=C\c1ccc(OC)cc1
1.79%: max response [19]
inactive: Potency [1] > 92 µM | Potency [2] > 92 µM | Potency [3] | Potency [4] | activity change, negative = cytotoxicity [5] -1.47% | outcome [6] | outcome [7] | outcome [8] | outcome [9] | outcome [10] | outcome [11] | Potency [12] | Potency [13] | Potency [14] | Potency [15] | Potency [16] | Potency [17] | outcome [18] | max response [20] -5.71%

c1ccccc1
inactive: Potency [1] > 92 µM | Potency [2] > 92 µM | Potency [3] | Potency [4] | activity change, negative = cytotoxicity [5] 7.51% and 0.0243% | outcome [6] | outcome [7] | outcome [8] | outcome [9] | outcome [10] | outcome [11] | Potency [12] | Potency [13] | Potency [14] | Potency [15] | Potency [16] | Potency [17] | outcome [18] | max response [20] -1.87% [middle of 4 runs]
6.17% [middle of 4 runs]: max response [19]

C1OCOCO1
-18.1%: max response [19]
inactive: Potency [1] > 92 µM | Potency [2] > 92 µM | Potency [3] | Potency [4] | activity change, negative = cytotoxicity [5] -5.36% | outcome [6] | outcome [7] | outcome [8] | outcome [9] | outcome [10] | outcome [11] | Potency [12] | Potency [13] | Potency [14] | Potency [15] | Potency [16] | Potency [17] | outcome [18] | max response [20] -0.344%

CC(C)=CCCC(C)CCO (stereo unspecified)
-7.35% and -8.91%: max response [19]
inactive: Potency [1] > 92 µM | Potency [2] > 92 µM | Potency [3] | Potency [4] | activity change, negative = cytotoxicity [5] 5.35% | outcome [6] | outcome [7] | outcome [8] | outcome [9] | outcome [10] | outcome [11] | Potency [12] | Potency [13] | Potency [14] | Potency [15] | Potency [16] | Potency [17] | outcome [18] | max response [20] -8.23% and 0.206%

CN(C)CCCCCCN(C)C
inactive: Potency [1] > 92 µM | Potency [2] > 92 µM | Potency [3] | Potency [4] | activity change, negative = cytotoxicity [5] 10.5% | outcome [6] | outcome [7] | outcome [8] | outcome [9] | outcome [10] | outcome [11] | Potency [12] | Potency [13] | Potency [14] | Potency [15] | Potency [16] | Potency [17] | outcome [18] | max response [20] -5.54%
-0.59%: max response [19]

CC1=CC(C)(C)Nc2ccccc21
inactive: Potency [1] > 92 µM | Potency [2] > 92 µM | Potency [3] | Potency [4] | activity change, negative = cytotoxicity [5] 16.2% and 9.84% | outcome [6] | outcome [7] | outcome [8] | outcome [9] | outcome [10] | outcome [11] | Potency [12] | Potency [13] | Potency [14] | Potency [15] | Potency [16] | Potency [17] | outcome [18] | max response [20] 2.08% and -3.28%
-11.3% and -9.31%: max response [19]

O=C(O)c1ccc(O)cc1O
inactive: Potency [1] > 92 µM | Potency [2] > 92 µM | Potency [3] | Potency [4] | activity change, negative = cytotoxicity [5] 5.57% and 9.36% | outcome [6] | outcome [7] | outcome [8] | outcome [9] | outcome [10] | outcome [11] | Potency [12] | Potency [13] | Potency [14] | Potency [15] | Potency [16] | Potency [17] | outcome [18] | max response [20] -2.85% and -4.3%
-5.6%: max response [19]

COC(=O)c1ccc(C)cc1
-12.4% and -3.35%: max response [19]
inactive: Potency [1] > 92 µM | Potency [2] > 92 µM | Potency [3] | Potency [4] | activity change, negative = cytotoxicity [5] -2.78% | outcome [6] | outcome [7] | outcome [8] | outcome [9] | outcome [10] | outcome [11] | Potency [12] | Potency [13] | Potency [14] | Potency [15] | Potency [16] | Potency [17] | outcome [18] | max response [20] 0.456% and 0.65%

CC(=O)OC/C=C(\C)CCC=C(C)C
-3.71% and -6.77%: max response [19]
inactive: Potency [1] > 92 µM | Potency [2] > 92 µM | Potency [3] | Potency [4] | activity change, negative = cytotoxicity [5] 8.38% | outcome [6] | outcome [7] | outcome [8] | outcome [9] | outcome [10] | outcome [11] | Potency [12] | Potency [13] | Potency [14] | Potency [15] | Potency [16] | Potency [17] | outcome [18] | max response [20] -5.73% and -0.163%
